PubChem BioAssay
For part of these data: Results with a measured potency or affinity are listed apart. Active and inactive are the calls of the source. Unless noted, no rule for the calls is given here.

Tests used:
[1] = antimalarial activity against Dd2 strain (AID 2302;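 active = growth inhibition above 50% at the single 2 µM test dose, taken to imply half-maximal potency below 2 µM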;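 also: 0% = DMSO untreated growth and 100% = chloroquine plus artemisinin killed control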); conditions: P. falciparum Dd2 in RBCs, LDH growth readout, 72 h; at 2 µM; stronger effect = higher value
[2] = HepG2 cytotoxicity, primary screen, cytotoxicity control for P. falciparum antimalarial project, cell-based, ATP luminescence (AID 2303;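 active = inhibition above 50%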;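 also: 0% = DMSO wells and 100% = digitonin-killed cells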); conditions: HepG2 viability, 24-48 h, at 10 µM, stronger effect = higher value
[3] = biological target: L-lactate dehydrogenase (Plasmodium falciparum (isolate CDC / Honduras)) (UniProt Q27743); experiment: PfLDH activity inhibition – cell lysate, 3D7 strain, counter-screen for P. falciparum growth inhibition project (AID 2304);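 also: 0% = vehicle and 100% = reference inhibitor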; conditions: P. falciparum 3D7 crude extract, LDH APAD/NBT absorbance; at 2 µM; stronger effect = higher value
[4] = inhibition of 3D7 malaria parasite growth – strain 3D7 (AID 2306);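 also: 0% = DMSO wells and 100% = chloroquine plus artemisinin control wells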; conditions: P. falciparum 3D7 erythrocytic growth, LDH absorbance, 72 h; at 2 µM; stronger effect = higher value
[5] = biological target: Calcium-dependent protein kinase 1 (Plasmodium falciparum (isolate 3D7)) (UniProt P62344); experiment: PfCDPK1 kinase inhibitors, biochemical, TCAMS library (AID 1159585; cut-off not given, nearly all actives have IC50 up to about 0.98 µM;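 also: inhibitors leave more ATP so luminescence rises with inhibition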); conditions: recombinant PfCDPK1, Kinase-Glo ATP depletion luminescence
[6] = biological target: Plasmodium falciparum protein kinase 6 (PK6, PF3D7_1337100) (UniProt Q8IDW1); experiment: PfPK6 kinase inhibitors, biochemical, TCAMS library (AID 1159586); conditions: recombinant PfPK6, Kinase-Glo ATP depletion luminescence
[7] = biological target: Protein kinase 7 (PK7), Plasmodium falciparum 3D7 (PF3D7_0213400) (UniProt Q7YTF7); experiment: inhibition of Plasmodium PK7 catalytic activity – biochemical, TCAMS antimalarial set, Kinase-Glo luminescence (AID 1159587); conditions: recombinant PfPK7, Kinase-Glo ATP depletion luminescence
[8] = biological target: Calcium-dependent protein kinase 4 (Plasmodium falciparum (isolate 3D7)) (UniProt Q8IBS5); experiment: PfCDPK4 kinase inhibitors, biochemical, TCAMS library (AID 1159588; cut-off not given, nearly all actives have IC50 up to about 0.91 µM); conditions: recombinant PfCDPK4, Kinase-Glo ATP depletion luminescence
Sequence of Calcium-dependent protein kinase 4 (Plasmodium falciparum (isolate 3D7)) (Q8IBS5 whole entry, looked up): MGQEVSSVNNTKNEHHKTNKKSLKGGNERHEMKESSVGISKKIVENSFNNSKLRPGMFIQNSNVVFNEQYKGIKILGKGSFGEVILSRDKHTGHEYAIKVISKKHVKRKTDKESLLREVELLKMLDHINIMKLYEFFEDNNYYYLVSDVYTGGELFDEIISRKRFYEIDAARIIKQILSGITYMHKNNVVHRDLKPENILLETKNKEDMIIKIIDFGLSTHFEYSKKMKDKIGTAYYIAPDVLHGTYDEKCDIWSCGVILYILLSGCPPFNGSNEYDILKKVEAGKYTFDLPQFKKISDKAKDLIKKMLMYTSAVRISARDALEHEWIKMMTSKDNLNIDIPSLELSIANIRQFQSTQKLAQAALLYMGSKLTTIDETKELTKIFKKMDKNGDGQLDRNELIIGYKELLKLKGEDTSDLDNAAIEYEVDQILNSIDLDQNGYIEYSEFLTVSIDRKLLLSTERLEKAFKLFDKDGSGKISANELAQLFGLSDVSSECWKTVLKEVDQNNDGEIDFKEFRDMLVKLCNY

Sequence of Protein kinase 7 (PK7), Plasmodium falciparum 3D7 (PF3D7_0213400) (Q7YTF7 1-343): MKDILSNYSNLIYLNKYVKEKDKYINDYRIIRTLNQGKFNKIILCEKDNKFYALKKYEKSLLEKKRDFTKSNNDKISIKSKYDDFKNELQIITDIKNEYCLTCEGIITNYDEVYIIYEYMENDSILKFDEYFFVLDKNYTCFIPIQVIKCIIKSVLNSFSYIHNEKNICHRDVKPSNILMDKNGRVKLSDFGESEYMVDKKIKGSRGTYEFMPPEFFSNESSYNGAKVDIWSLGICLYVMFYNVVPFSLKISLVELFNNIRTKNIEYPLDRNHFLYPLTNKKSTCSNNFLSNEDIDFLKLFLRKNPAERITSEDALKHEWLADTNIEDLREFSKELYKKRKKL
Sequence of Plasmodium falciparum protein kinase 6 (PK6, PF3D7_1337100) (Q8IDW1 1-305): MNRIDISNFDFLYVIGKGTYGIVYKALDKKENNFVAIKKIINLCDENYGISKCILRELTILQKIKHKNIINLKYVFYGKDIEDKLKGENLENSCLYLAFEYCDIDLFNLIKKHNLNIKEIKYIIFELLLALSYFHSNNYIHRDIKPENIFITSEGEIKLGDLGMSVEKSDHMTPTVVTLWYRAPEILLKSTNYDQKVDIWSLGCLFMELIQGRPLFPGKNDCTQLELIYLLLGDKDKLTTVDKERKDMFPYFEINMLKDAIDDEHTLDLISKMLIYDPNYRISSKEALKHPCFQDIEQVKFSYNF
Sequence of L-lactate dehydrogenase (Plasmodium falciparum (isolate CDC / Honduras)) (Q27743 whole entry, looked up): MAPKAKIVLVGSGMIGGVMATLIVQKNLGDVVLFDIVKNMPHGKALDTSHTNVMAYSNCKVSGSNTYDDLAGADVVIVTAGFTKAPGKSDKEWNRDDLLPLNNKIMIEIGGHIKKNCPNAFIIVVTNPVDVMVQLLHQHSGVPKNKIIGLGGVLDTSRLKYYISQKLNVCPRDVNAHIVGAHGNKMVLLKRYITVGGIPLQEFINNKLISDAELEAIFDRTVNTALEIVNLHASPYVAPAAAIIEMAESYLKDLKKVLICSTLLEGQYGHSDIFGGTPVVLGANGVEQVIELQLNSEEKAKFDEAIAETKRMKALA
Sequence of Calcium-dependent protein kinase 1 (Plasmodium falciparum (isolate 3D7)) (P62344 whole entry, looked up): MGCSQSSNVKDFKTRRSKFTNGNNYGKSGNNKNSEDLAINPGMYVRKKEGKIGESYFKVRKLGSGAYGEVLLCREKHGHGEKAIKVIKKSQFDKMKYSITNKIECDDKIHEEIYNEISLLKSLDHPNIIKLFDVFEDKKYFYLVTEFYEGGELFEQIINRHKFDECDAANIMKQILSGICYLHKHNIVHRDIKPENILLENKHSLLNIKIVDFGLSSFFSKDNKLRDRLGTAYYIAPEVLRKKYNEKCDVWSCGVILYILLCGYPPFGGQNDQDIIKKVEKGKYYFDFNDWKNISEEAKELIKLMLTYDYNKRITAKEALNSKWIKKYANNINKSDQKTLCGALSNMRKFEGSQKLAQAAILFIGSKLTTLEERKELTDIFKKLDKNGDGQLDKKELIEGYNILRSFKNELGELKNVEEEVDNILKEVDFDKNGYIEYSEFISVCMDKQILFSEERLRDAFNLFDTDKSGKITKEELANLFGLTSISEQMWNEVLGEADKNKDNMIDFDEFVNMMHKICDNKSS

CCCNCc1ccc(-c2ccc(CN(CCOC)C(=O)CC3CCCC3=O)cc2)nc1 (centres undefined)
inactive: growth inhibition [1] 9% | inhibition [2] 5% | inhibition [3] 3% | outcome [5] | outcome [6] | outcome [7] | outcome [8]
active: growth inhibition [4] 93%

CCC(=O)Nc1ccc(Nc2nc(C)cc(N3CCCC3)n2)cc1
inactive: growth inhibition [1] 2% | inhibition [2] 34% | inhibition [3] -2% | outcome [5] | outcome [6] | outcome [7] | outcome [8]
active: growth inhibition [4] 91%

CC(C)c1ccc(-c2nc3ncc(Cl)cc3[nH]2)cc1
inactive: inhibition [2] 3% | inhibition [3] -2% | outcome [5] | outcome [6] | outcome [7] | outcome [8]
active: growth inhibition [1] 77% | growth inhibition [4] 87%

COc1cc(NC(=O)N2CCc3ccc(OCCN(C(C)C)C(C)C)cc32)cc(C(F)(F)F)c1
inactive: inhibition [2] 6% | inhibition [3] 3% | outcome [5] | outcome [6] | outcome [7] | outcome [8]
active: growth inhibition [1] 97% | growth inhibition [4] 102%

CC(O)C1CCCCN1C(=O)c1ccc(-c2cccc(-c3nc4ccc(F)cc4[nH]3)c2)cc1 (centres undefined)
inactive: inhibition [2] 30% | inhibition [3] -6% | outcome [5] | outcome [6] | outcome [7] | outcome [8]
active: growth inhibition [1] 97% | growth inhibition [4] 100%

COc1ccc2cc(C(C)NC3CCN(c4cccc(NC(=O)c5ccncc5)c4)CC3)ccc2c1 (centres undefined)
active: growth inhibition [4] 91%
inactive: growth inhibition [1] 6% | inhibition [2] 13% | inhibition [3] -1% | outcome [5] | outcome [6] | outcome [7] | outcome [8]

Cc1cc(N[C@@H](CC(C)C)C(=O)Nc2ccccc2)nc(Nc2ccccc2)n1
inactive: inhibition [2] -2% | inhibition [3] -1% | outcome [5] | outcome [6] | outcome [7] | outcome [8]
active: growth inhibition [1] 93% | growth inhibition [4] 99%

CCOC(=O)C1=C(C)NC(C)=C(C(=O)OCC)C1(C(=O)OCc1ccccc1)c1cccc(C(F)(F)F)c1
active: growth inhibition [1] 60% | growth inhibition [4] 88%
inactive: inhibition [2] -17% | inhibition [3] 5% | outcome [5] | outcome [6] | outcome [7] | outcome [8]

COc1cccc(Nc2c(C(N)=O)cnc3ccc(-c4ccc(S(C)=O)cc4)cc23)c1 (centres undefined)
active: growth inhibition [1] 100% | growth inhibition [4] 96%
inactive: inhibition [2] -3% | inhibition [3] 9% | outcome [5] | outcome [6] | outcome [7] | outcome [8]

CCOc1ccc2nc(-c3ccccc3)cc(NN=Cc3ccncc3)c2c1
inactive: inhibition [2] 19% | inhibition [3] 0% | outcome [5] | outcome [6] | outcome [7] | outcome [8]
active: growth inhibition [1] 101% | growth inhibition [4] 102%

CCOc1ccc2nc(C)cc(NN=Cc3ccccc3Cl)c2c1
inactive: inhibition [2] 11% | inhibition [3] -4% | outcome [5] | outcome [6] | outcome [7] | outcome [8]
active: growth inhibition [1] 100% | growth inhibition [4] 101%

COc1ccccc1CCNc1nc(C)cc(N[C@@H](CC(C)C)C(=O)NCCc2ccccc2)n1
inactive: inhibition [2] 12% | inhibition [3] -2% | outcome [5] | outcome [6] | outcome [7] | outcome [8]
active: growth inhibition [1] 81% | growth inhibition [4] 97%

O=S(=O)(NCCCN1CCOCC1)c1ccc2nccc(Nc3ccc(Oc4ccccc4)cc3)c2c1
active: growth inhibition [1] 92% | growth inhibition [4] 95%
inactive: inhibition [2] 1% | inhibition [3] -2% | outcome [5] | outcome [6] | outcome [7] | outcome [8]

C=CCOc1ccc(C2C(C(=O)OC)=C(C)NC3=C2C(=O)c2ccccc23)cc1OC (centres undefined)
inactive: inhibition [2] -4% | inhibition [3] -8% | outcome [5] | outcome [6] | outcome [7] | outcome [8]
active: growth inhibition [1] 65% | growth inhibition [4] 82%

O=C(/C=C/c1ccc(Cl)c(Cl)c1)NCCCCCN1CCCN(C(=O)Nc2ccc(Cl)c(C(F)(F)F)c2)CC1
inactive: growth inhibition [1] 16% | inhibition [2] 35% | inhibition [3] 4% | outcome [5] | outcome [6] | outcome [7] | outcome [8]
active: growth inhibition [4] 102%

CNC(=O)c1[nH]c(-c2ccccc2)nc1NC(C)=O
inactive: growth inhibition [1] -2% | inhibition [2] -3% | inhibition [3] -2% | outcome [5] | outcome [6] | outcome [7] | outcome [8]
active: growth inhibition [4] 100%

CN(C(=O)Nc1ccc(C(F)(F)F)cc1)C1CCN(CCCCCNC(=O)/C=C/c2ccc(Cl)c(Cl)c2)CC1
inactive: growth inhibition [1] 38% | inhibition [3] -3% | outcome [5] | outcome [6] | outcome [7] | outcome [8]
active: inhibition [2] 57% | growth inhibition [4] 101%

CN1CCN(c2cc3c(cc2Cl)CCN3C(=O)Cc2ccc(Cl)c(NC(=O)Nc3cccc(C#N)c3)c2)CC1
inactive: growth inhibition [1] 40% | inhibition [2] -1% | inhibition [3] -1% | outcome [5] | outcome [6] | outcome [7] | outcome [8]
active: growth inhibition [4] 99%
